Screening data deposited in PubChem by National Center for Advancing Translational Sciences (NCATS).
This is a sample that favours compounds with a hit; in the whole collection about 6.6% have one here.
KB-3-1 cytotox = KB-3-1 parental cell cytotoxicity; AID 1347075; Potency, µM (doses to about 46.1 µM), actives largely listed as cytotoxic; 400,000 compounds, 1.4% hits; KB-3-1 viability, CellTiter-Glo ATP luminescence, 72 h; further: on the % scale 0 is the no-effect control and ±100 the full control effect; nearly all actives have a fitted effect of over 60% in size
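Cells are dispensed, compounds pinned in, plates held at 37 °C for 72 h, then CellTiter-Glo is added and luminescence read after 10 minutes. Cell line: parental KB-3-1 in phenol-red-free DMEM, 10% FBS.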
MCF10A rereplic = induces DNA re-replication in MCF 10a normal breast cells | MCF 10A DNA re-replication, Hoechst nuclear intensity, 48 h | Potency, µM (series often up to 46.1 µM), for the others: top-dose activity, positive = re-replication, usual class: activators | 350,000 compounds, 2.9% hits | AID 624296; further: % of control where 0% means no effect; nearly all actives have a fitted effect of over 50% in size
RGS4 inh = blocks human RGS4-accelerated GTP hydrolysis; P49798; Transcreener GDP fluorescence polarization, RGS4-accelerated GTP hydrolysis; Potency, µM (titrated, usually from 114 µM), for the others: top-dose activity change, negative = inhibition, actives largely listed as inhibitors; 390,000 compounds, 0.039% hits; AID 504845; further: on the % scale 0 is the no-effect control and ±100 the full control effect; nearly all actives have a fitted effect of over 75% in size
Target sequence (P49798 whole entry, looked up): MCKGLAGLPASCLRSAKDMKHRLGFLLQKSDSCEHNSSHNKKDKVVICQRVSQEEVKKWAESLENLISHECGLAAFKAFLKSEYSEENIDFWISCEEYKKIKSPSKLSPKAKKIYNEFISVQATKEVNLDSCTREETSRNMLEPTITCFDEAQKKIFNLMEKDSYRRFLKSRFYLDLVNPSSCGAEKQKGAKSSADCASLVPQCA
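MLSMR compounds (23 nl, pin-transferred) preincubated 10 min at room temperature with a 500nM (2x) first reagent, then RGS4 at 900nM (2x) plus Transcreener GDP mix added; fluorescence polarization (620/688 nm) read before and after 90 min at 30 °C.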
TSG101-PTAP inh = blocks PTAP/TSG101 interaction to inhibit HIV-1 budding | Q99816 | Fluorescence polarization, FITC-PTAP peptide / Tsg101 binding | Potency, µM (titrated, usually from 115 µM), inactives show at the highest dose activity change, negative = inhibition, hits mostly inhibitors | 340,000 tested, under 10 active | AID 493005; active means well fitted inhibition curve with a large enough effect in the main read-out, with a control signal flat, not every such curve was filed as active; inconclusive means small, poorly fitted or top-dose-only effect, or effect the other way, or a change in a side signal; inactive means no such curve, though single readings can be large or run the other way; further: % of control where 0% means no effect
Target sequence (Q99816 whole entry, looked up): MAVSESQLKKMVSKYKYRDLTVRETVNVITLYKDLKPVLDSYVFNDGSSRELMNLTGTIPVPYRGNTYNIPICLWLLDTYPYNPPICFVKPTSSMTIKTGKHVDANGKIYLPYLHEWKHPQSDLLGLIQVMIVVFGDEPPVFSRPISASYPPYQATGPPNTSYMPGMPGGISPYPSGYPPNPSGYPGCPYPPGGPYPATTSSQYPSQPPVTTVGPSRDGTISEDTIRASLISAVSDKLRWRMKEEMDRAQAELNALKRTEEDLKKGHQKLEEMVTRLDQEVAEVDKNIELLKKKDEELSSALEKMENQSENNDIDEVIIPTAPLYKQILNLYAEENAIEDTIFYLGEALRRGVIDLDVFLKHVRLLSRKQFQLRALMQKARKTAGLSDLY
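Fluorescence polarization binding of Tsg101 binding domain (10 uM final) to FITC-labeled PTAP peptide (50 nM final) in HEPES pH 7.5 buffer with NaCl, Tween 20, EDTA, TCEP. Compounds added before peptide; binding 20 min at RT.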
KB-V1 cytotox = kills drug-selected multidrug resistant KB-V1 cells. KB-V1 MDR cells viability, CellTiter-Glo, 72 h. Potency, µM (titrated, usually from 46.1 µM), most hits filed as cytotoxic. 400,000 compounds, 3.4% hits; further: on the % scale 0 is the no-effect control and ±100 the full control effect; nearly all actives have a fitted effect of over 60% in size
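KB-V1 cells (P-gp-expressing MDR subline of KB-3-1) in phenol-red-free DMEM with 10% FBS were exposed to library compounds over a concentration series for 72 h at 37 degrees C. Viability read by CellTiter-Glo luminescence; concentration-effect curves fitted after normalization.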
SW480 rerep = DNA re-replication induction in SW480 cells; SW480 DNA re-replication, Hoechst DNA content imaging, 48 h; Potency, µM (top dose mostly 46.1 µM), for the others: top-dose re-replication activation, actives largely listed as activators; 340,000 compounds, 1.8% hits; AID 624297; further: % of control where 0% means no effect; nearly all actives have a fitted effect of over 55% in size
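Image-based DNA-content assay: after two days of treatment, nuclei were labelled with the DNA dye Hoechst and imaged, and hits were compounds raising the count of nuclei showing high fluorescence intensity.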
Numbers without * were called inactive; i = inactive; ? = inconclusive; . = not tested or not shown; [ ] = dose if it differs, or a comment. Unless noted, the call rests on the fitted dose curve; in most records, active means well fitted curve in the direction sought with a large enough effect; inconclusive means small, poorly fitted or top-dose-only effect, or another doubt; inactive means no such curve, though single readings can be large; an effect the other way counts as inactive or inconclusive. Potency means the concentration at half of the fitted maximal effect.

SMILES	KB-3-1 cytotox	MCF10A rereplic	RGS4 inh	TSG101-PTAP inh	KB-V1 cytotox	SW480 rerep
COc1cccc(/C=N/NC(=O)NC23CC4CC(CC(C4)C2)C3)c1O	?	29%	0%	0%	?	7%
CCCN1C(=O)C(Cc2nc3ccccc3c(=O)n2CC)c2cc(Br)ccc21 (centres undefined)	.	.	-15%	.	.	.
c1ccc(-c2csc3ncnc(N4CCc5ccccc5C4)c23)cc1	?	?	-19%	0%	16µM*	?
CC(NC(=O)COc1ccccc1)C(=O)N1CCN(c2ccc(F)cc2)CC1 (centres undefined)	i	11%	3%	0%	18µM*	-4%
CCCCCNc1nc(N2CCCC2)c2c(c1C#N)CCN(C)C2	?	11µM*	-46%	-3%	23µM*	?
c1ccc(Cn2nnc3c(N4CCCC4)ncnc32)cc1	i	3%	32%	-9%	18µM*	-9%
O=C(Nc1cccnc1Cl)c1ccc(S(=O)(=O)N2CCCCCC2)cc1	i	-5%	0%	-9%	9.2µM*	-1%
COc1ccc2nc3cccc(OC)c3nc2c1	i	1.3µM*	-14%	-6%	i	?
Cc1cccc(C2NC(=O)c3c(sc(C)c3C)N2)c1O (centres undefined)	i	5%	-21%	-1%	i	2%
COc1ccc(NC(=O)N2c3ccccc3CC2C)cc1OC (centres undefined)	i	-1%	-14%	-10%	?	-1%
COc1ccc(/C=N/n2cc(-c3ccccc3)nc2N)cc1	3.7µM*	23µM*	-32%	-1%	7.3µM*	?
NC(=O)COC(=O)c1c2c(nc3ccccc13)CCCCC2	i	-14%	34%	-4%	?	-24%
Cc1ccc2c(c1)sc(-c1ccc(N(C)C)cc1)[n+]2C	1.8µM*	12µM*	-4%	1%	i	13µM*
COc1cc(OC)c(C2=NOC(C(=O)NCc3cccs3)C2)cc1Cl (centres undefined)	i	?	-11%	-1%	7.3µM*	9.2µM*
CN(C)C(=S)NC(=S)Nc1ccc2ccccc2c1	?	?	?	-2%	18µM*	18%
CC1(C(=O)NCc2ccc(F)c(F)c2)Cc2c(-c3cccc(C(N)=O)c3)ccnc2O1 (centres undefined)	?	.	.	.	i	.
O=C(NCCc1ccc(Cl)cc1)c1cc(-c2ccc(Cl)cc2)n[nH]1	i	.	-11%	.	i	.
COCCNC(=O)CSc1nnc(-c2ccc(OC)c(OC)c2)c(-c2ccc(OC)c(OC)c2)n1	i	.	6%	.	i	.
CC(=O)Nc1ccc(N2CCN(C(=O)c3cccs3)CC2)cc1	i	2%	-26%	-3%	i	11%
CCOc1ccc(CC(=O)NNC(=S)NC)cc1	i	1.3µM*	-21%	-2%	i	-56%
CCC(=O)OCCNc1cc(Sc2nc3ccccc3[nH]2)c2nonc2c1[N+](=O)[O-]	23µM*	1.3µM*	?	-3%	i	10µM*
Cc1ccc(CN2C(=O)c3oc4ccc(C)cc4c(=O)c3C2c2ccc(O)cc2)cc1 (centres undefined)	i	.	-7%	.	?	.
O=C(CN1CCN(c2ccc(O)cc2)CC1)Nc1cc(S(=O)(=O)N2CCCC2)ccc1Cl	i	11%	-26%	-13%	i	?
CCOC(=O)c1ccc(NC(=O)c2cc(=O)c3ccc(C)c(C)c3o2)cc1	i	.	23%	.	i	.
CCOC(=O)c1cc2c(=O)n3ccccc3nc2n(CCCOC)c1=NC(=O)c1c(-c2ccccc2Cl)noc1C	i	.	5%	.	i	.
SMILES	KB-3-1 cytotox	MCF10A rereplic	RGS4 inh	TSG101-PTAP inh	KB-V1 cytotox	SW480 rerep
CCN(CC)S(=O)(=O)c1cccc(C(=O)NCC2CCCCC2)c1	?	7%	?	0%	12µM*	-1%
COc1cc(C(=O)O)ccc1OCc1c(C)noc1C	i	2%	11%	-8%	i	-15%
Cc1nn(Cc2ccc(Cl)c(Cl)c2)c(C)c1NC(=O)c1sc2ccccc2c1Cl	?	?	?	-3%	?	1%
O=C(Nc1ccc2oc(-c3ccncc3)nc2c1)c1ccc2c(c1)OCCO2	i	?	?	?	i	?
Cc1ccc(-c2nc(CSCC(=O)NCc3cccnc3)c(C)o2)cc1	?	0%	32%	-2%	3.7µM*	0%
COc1ccc(Nc2cc(C)c3ccccc3n2)cc1	i	8%	-10%	-1%	i	8%
CCc1ccc2[nH]c(=O)c(CN(CCN(CC)CC)C(=S)NCc3ccco3)cc2c1	23µM*	6%	-14%	-7%	?	-31%
CCOC(=O)c1c(C)c(C(=O)Nc2ccc3c(c2)OCCO3)c(C)n1C	?	?	-15%	-6%	15µM*	4%
Cc1cc(NC(=O)Cc2ccccc2)cc(-c2nc3ccccc3o2)c1O	i	.	-2%	.	i	.
C=C(C)COc1ccc(-c2n[nH]c(C)c2-c2ccc(OC)c(OC)c2)c(O)c1	6.5µM*	?	2%	1%	5.8µM*	25%
COc1cc(C(=O)OCCCc2cc3ccccc3c(=O)o2)cc(OC)c1OC	i	-7%	10%	-3%	i	-4%
COc1cccc(CNC(=O)c2ccc3nc(-c4ccc(F)cc4)c(-c4ccc(F)cc4)nc3c2)c1	i	.	28%	.	i	.
COc1cccc(C(=O)N/N=C(\CC(C)C)c2ccccc2)c1	i	-3%	-17%	2%	i	6%
COc1ccc(/C=C/C(=O)NC(=S)Nc2ccccc2)cc1OC	i	17%	4%[56.9 µM]	-2%	i	18µM*
Cc1cccc(NC(=O)CCC(=O)N/N=C/c2ccc(O)cc2O)c1	i	?	12%	-4%	i	6.5µM*
CC(C)Oc1cccc(C(=O)Nc2ccc(-c3nc4cc(Cl)cc(Cl)c4o3)cc2)c1	i	.	18%	.	i	.
c1ccc(C(Cc2nc(-c3ccncc3)no2)c2ccccc2)cc1	12µM*	4%	1%	2%	i	-1%
O=C(c1ccccc1)c1ccc(-n2ccnc2)c([N+](=O)[O-])c1	i	2%	6%	-4%	18µM*	-4%
COC(=O)Cc1c[nH]c2cccc(OCC(O)CN(Cc3ccc([N+](=O)[O-])cc3)C(C)(C)C)c12 (centres undefined)	i	8%	-8%	-4%	5.8µM*	8%
O=C(COC(=O)COc1ccccc1)Nc1ncc([N+](=O)[O-])s1	i	-3%	-53%	-2%	i	-4%
